Measurements published in PubChem BioAssay.
Several values for one entry are separate records, joined by “and”; a condition that tells them apart may be missing. Identical values can stand only once.

Experiment: HDN33 neuroblastoma growth inhibition, cell-based, chromothripsis tumors, cisplatin or BGB combos (AID 1671450);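 further: cells exposed to compound for four days; 0% = vehicle DMSO and 100% = cell killing by high DMSO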
Details: HDN33 neuroblastoma cells, measured here: with cisplatin IC20 combination, at 0.5 µM, stronger effect = higher value

Structure (SMILES) | inhibition
COc1ccccc1S(=O)(=O)Nc1ccc2c(c1)CN(C)C(=O)N2 | -25.5%
Cc1cc(C#N)cc(C)c1Oc1nc(Nc2ccc(C#N)cc2)nc(N)c1Br | 0.249%
Nc1ncn(C2OC(CO)C(O)C2O)c(=O)n1 (stereo not drawn) | 6.68%
Cc1cc(C)c(Nc2ccnc(Nc3ccc(C#N)cc3)n2)c(C)c1 | 7.83%
COc1ccc(CC(N)C(=O)NC2C(CO)OC(n3cnc4c(N(C)C)ncnc43)C2O)cc1 (stereo not drawn) | 74% and 96.7%
O=c1ccn(C2OC(CO)C(O)C2O)c(=O)[nH]1 (stereo not drawn) | 35.5% and -0.199%
CC=C1NC(=O)C2CSSCCC=CC(CC(=O)NC(C(C)C)C(=O)N2)OC(=O)C(C(C)C)NC1=O (stereo not drawn) | 99.8% and 99.9%
CN(C)CC(=O)Nc1ccc2[nH]c(=O)c3ccccc3c2c1 | 16.9% and 5.73% and -18.5%
CC1OC(n2cc(F)c(=O)[nH]c2=O)C(O)C1O (stereo not drawn) | -19.8%
Nc1ccn(C2OC(CO)C(O)C2(F)F)c(=O)n1 (stereo not drawn) | 86.2% and 82.4% and 79.7%
Cc1cn(C2CC(N=[N+]=[N-])C(CO)O2)c(=O)[nH]c1=O (stereo not drawn) | -46.8% and 4.29%
CC(C=CC(=O)NO)=CC(C)C(=O)c1ccc(N(C)C)cc1 (stereo not drawn) | 98.3%
NC(=S)NN=Cc1ncccc1N | 14.3%
CC(C)(C#N)c1ccc(N2C(=O)OCc3cnc4ccc(-c5cnc6ccccc6c5)cc4c32)cc1 | -10.9%
CC1CN(c2c(F)c(N)c3c(=O)c(C(=O)O)cn(C4CC4)c3c2F)CC(C)N1 (stereo not drawn) | -1.5%
CCCCN(Cc1ccc(C(=O)NO)cc1)C(=O)Nc1ccccc1 | 17.1% and 28%
O=c1[nH]cnc2c1ncn2C1OC(CO)C(O)C1O (stereo not drawn) | -29.3% and -1.72%
Cc1cc(C=CC#N)cc(C)c1Nc1ccnc(Nc2ccc(C#N)cc2)n1 | 22.4%
CC(Oc1cc(-c2cnn(C3CCNCC3)c2)cnc1N)c1c(Cl)ccc(F)c1Cl (stereo not drawn) | 14.2%
O=C(O)c1cc2cccc([N+](=O)[O-])c2[nH]1 | -18.1%
O=c1[nH]c(=O)n(C2CC(O)C(CO)O2)cc1I (stereo not drawn) | -14%

Same assay, conditions: HDN33 neuroblastoma cells, single agent, at 5 µM, stronger effect = higher value

Structure (SMILES) | inhibition
COc1ccccc1S(=O)(=O)Nc1ccc2c(c1)CN(C)C(=O)N2 | 26.1%
Cc1cc(C#N)cc(C)c1Oc1nc(Nc2ccc(C#N)cc2)nc(N)c1Br | -3.14%
Nc1ncn(C2OC(CO)C(O)C2O)c(=O)n1 (stereo not drawn) | 47.8%
Cc1cc(C)c(Nc2ccnc(Nc3ccc(C#N)cc3)n2)c(C)c1 | 42.2%
COc1ccc(CC(N)C(=O)NC2C(CO)OC(n3cnc4c(N(C)C)ncnc43)C2O)cc1 (stereo not drawn) | 99.9% and 100%
O=c1ccn(C2OC(CO)C(O)C2O)c(=O)[nH]1 (stereo not drawn) | 18.6% and -37.8%
CC=C1NC(=O)C2CSSCCC=CC(CC(=O)NC(C(C)C)C(=O)N2)OC(=O)C(C(C)C)NC1=O (stereo not drawn) | 99.9%
CN(C)CC(=O)Nc1ccc2[nH]c(=O)c3ccccc3c2c1 | 15.5% and 10.2% and 30.1%
CC1OC(n2cc(F)c(=O)[nH]c2=O)C(O)C1O (stereo not drawn) | -20.3%
Nc1ccn(C2OC(CO)C(O)C2(F)F)c(=O)n1 (stereo not drawn) | 88.8% and 90% and 87.7%
Cc1cn(C2CC(N=[N+]=[N-])C(CO)O2)c(=O)[nH]c1=O (stereo not drawn) | -44.8% and -1.12%
CC(C=CC(=O)NO)=CC(C)C(=O)c1ccc(N(C)C)cc1 (stereo not drawn) | 99.9%
NC(=S)NN=Cc1ncccc1N | 84.5%
CC(C)(C#N)c1ccc(N2C(=O)OCc3cnc4ccc(-c5cnc6ccccc6c5)cc4c32)cc1 | 52.2%
CC1CN(c2c(F)c(N)c3c(=O)c(C(=O)O)cn(C4CC4)c3c2F)CC(C)N1 (stereo not drawn) | 6.32%
CCCCN(Cc1ccc(C(=O)NO)cc1)C(=O)Nc1ccccc1 | 52.1% and 51.6%
O=c1[nH]cnc2c1ncn2C1OC(CO)C(O)C1O (stereo not drawn) | -56.1% and -7.95%
Cc1cc(C=CC#N)cc(C)c1Nc1ccnc(Nc2ccc(C#N)cc2)n1 | -11.3%
CC(Oc1cc(-c2cnn(C3CCNCC3)c2)cnc1N)c1c(Cl)ccc(F)c1Cl (stereo not drawn) | 74.1%
O=C(O)c1cc2cccc([N+](=O)[O-])c2[nH]1 | -9.97%
O=c1[nH]c(=O)n(C2CC(O)C(CO)O2)cc1I (stereo not drawn) | 24%

Experiment: ICB984 medulloblastoma cell growth inhibition, synergistic combos for chromothripsis tumors, cisplatin or BGB combos (AID 1671451);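 further: cells exposed for 96 hours before readout; 0% = vehicle DMSO and 100% = killing by high DMSO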
Details: ICB984 medulloblastoma cells, drug combinations, BGB IC20 combo, at 0.005 µM, stronger effect = higher value

Structure (SMILES) | inhibition
COc1ccccc1S(=O)(=O)Nc1ccc2c(c1)CN(C)C(=O)N2 | 0.625%
Cc1cc(C#N)cc(C)c1Oc1nc(Nc2ccc(C#N)cc2)nc(N)c1Br | -6.67%
Nc1ncn(C2OC(CO)C(O)C2O)c(=O)n1 (stereo not drawn) | 3.99%
Cc1cc(C)c(Nc2ccnc(Nc3ccc(C#N)cc3)n2)c(C)c1 | -14.3%
COc1ccc(CC(N)C(=O)NC2C(CO)OC(n3cnc4c(N(C)C)ncnc43)C2O)cc1 (stereo not drawn) | 14.3% and 49.6%
O=c1ccn(C2OC(CO)C(O)C2O)c(=O)[nH]1 (stereo not drawn) | 12.4% and 14.9%
CC=C1NC(=O)C2CSSCCC=CC(CC(=O)NC(C(C)C)C(=O)N2)OC(=O)C(C(C)C)NC1=O (stereo not drawn) | 90.4% and 84.4%
CN(C)CC(=O)Nc1ccc2[nH]c(=O)c3ccccc3c2c1 | -13.3% and -2.95% and -7.79%
CC1OC(n2cc(F)c(=O)[nH]c2=O)C(O)C1O (stereo not drawn) | -5.88%
Nc1ccn(C2OC(CO)C(O)C2(F)F)c(=O)n1 (stereo not drawn) | -3.49% and -7.36% and -23.1%
Cc1cn(C2CC(N=[N+]=[N-])C(CO)O2)c(=O)[nH]c1=O (stereo not drawn) | -34.8% and -14.5%
CC(C=CC(=O)NO)=CC(C)C(=O)c1ccc(N(C)C)cc1 (stereo not drawn) | 83.1%
NC(=S)NN=Cc1ncccc1N | -9.24%
CC(C)(C#N)c1ccc(N2C(=O)OCc3cnc4ccc(-c5cnc6ccccc6c5)cc4c32)cc1 | -18.4%
CC1CN(c2c(F)c(N)c3c(=O)c(C(=O)O)cn(C4CC4)c3c2F)CC(C)N1 (stereo not drawn) | -1.67%
CCCCN(Cc1ccc(C(=O)NO)cc1)C(=O)Nc1ccccc1 | -10.6% and 8.62%
O=c1[nH]cnc2c1ncn2C1OC(CO)C(O)C1O (stereo not drawn) | -8.62% and -21.3%
Cc1cc(C=CC#N)cc(C)c1Nc1ccnc(Nc2ccc(C#N)cc2)n1 | -0.887%
CC(Oc1cc(-c2cnn(C3CCNCC3)c2)cnc1N)c1c(Cl)ccc(F)c1Cl (stereo not drawn) | 9.17%
O=C(O)c1cc2cccc([N+](=O)[O-])c2[nH]1 | -35.7%
O=c1[nH]c(=O)n(C2CC(O)C(CO)O2)cc1I (stereo not drawn) | -15.6%
